Molecules are shown by their SMILES. A structure can be active in one record and inactive in another. Calls of active or inactive are those of the source. How the source made its calls: active means hit-call score of the fitted dose curve at least 0.9, where 1 is the maximum; inactive means score below 0.9.

Read-out in the assay: Thrombomodulin, THBD (gene 7056)
In words: BSK_CASM3C_Thrombomodulin: BioMAP Diversity Plus: CASM3C Assay for Thrombomodulin Biomarker Activity (AID 2283051).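 Further: thrombomodulin protein level measured by ELISA 24 h after dosing.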 To be noted: primary human coronary artery smooth muscle cells; actives raise or lower the signal.
As to `O=C(O)C(F)(F)C(F)(F)C(F)(F)C(F)(F)C(F)(F)C(F)(F)C(F)(F)F`, the result was inactive.

For the molecule `COP(=O)(OC)OC=C(Cl)Cl`, the result was inactive.

Take `COP(=S)(OC)Oc1ccc([N+](=O)[O-])cc1`: the outcome was inactive.

With `O=C(NC(=O)c1c(F)cccc1F)Nc1ccc(OC(F)(F)C(F)OC(F)(F)F)c(Cl)c1` (stereo unspecified), the result was inactive.

With `CCc1ccc(C(=O)NN(C(=O)c2cc(C)cc(C)c2)C(C)(C)C)cc1`, the outcome was inactive.

With `COC(=O)c1ccccc1S(=O)(=O)NC(=O)N(C)c1nc(C)nc(OC)n1`, the result was inactive.

As to `COC(=O)c1ccccc1CS(=O)(=O)NC(=O)Nc1nc(OC)cc(OC)n1`, the result was inactive.

Regarding `O=C(O)CCCOc1ccc(Cl)cc1Cl`, the result was inactive.

As for `O=[N+]([O-])/N=C1\NCCN1Cc1ccc(Cl)nc1`, the outcome was inactive.

For the molecule `Cc1[nH]c(=O)n(C(C)(C)C)c(=O)c1Cl`, the result was inactive.

For `CC(C)(C)C(O)C(Oc1ccc(Cl)cc1)n1cncn1` (stereo unspecified), the result was inactive.

`CCOCN(C(=O)CCl)c1c(C)cccc1CC`: the AC50 – broadly, the midpoint of the concentration-response curve, whichever way the signal moves – is 16.8 µM (active).

On to `[2H]C1([2H])[n+]2ccccc2-c2cccc[n+]2C1([2H])[2H]`, for which the result was inactive.

For the molecule `CCOc1nc(NC)nc(NC(=O)NS(=O)(=O)c2ccccc2C(=O)OC)n1`, the outcome was inactive.

Take `Cc1cc(C)nc(NC(=O)NS(=O)(=O)c2ccccc2C(=O)OC2COC2)n1`: the outcome was inactive.

Regarding `COc1nn(CSP(=S)(OC)OC)c(=O)s1`, the outcome was inactive.

In the case of `Oc1ccc(Cl)cc1Cc1ccccc1`, the outcome was inactive.

With `CCOC1Oc2ccc(OS(C)(=O)=O)cc2C1(C)C` (stereo unspecified), the result was inactive.

With `ClC1C(Cl)C(Cl)C(Cl)C(Cl)C1Cl` (stereo unspecified), the outcome was inactive.

For `N#CN`, the result was inactive.

As to `CC1(c2ccc(Oc3ccccc3)cc2)OC(=O)N(Nc2ccccc2)C1=O` (stereo unspecified), the outcome was inactive.

For `CCCN(CCC)c1c([N+](=O)[O-])cc(C(F)(F)F)cc1[N+](=O)[O-]`, the outcome was inactive.

As for `COc1cc(OC)nc(NC(=O)NS(=O)(=O)c2cc(NC=O)ccc2C(=O)N(C)C)n1`, the outcome was inactive.

For `O=S(=O)(O)C(F)(F)C(F)(F)C(F)(F)C(F)(F)C(F)(F)C(F)(F)C(F)(F)C(F)(F)F`, the outcome was inactive.

`N#Cc1c(Cl)c(Cl)c(Cl)c(C#N)c1Cl`: the outcome was inactive.

Regarding `O=[N+]([O-])c1c(Cl)c(Cl)c(Cl)c(Cl)c1Cl`, the AC50 was 24.8 µM (active).
